Test results as given in PubChem BioAssay AID2599 (Sanford-Burnham Center for Chemical Genomics, 2010).
Screen size: about 330,000 compounds; about 5,800 (1.8%) were called active. The list comes from a sample in which actives are over-represented; it also holds similar structures and randomly drawn compounds. Unmarked numbers belong to inactive results.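 How the source made its calls: active means inhibition above about 50% at the single tested dose (limit read from the data); inactive means the rest.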

Biological target: Sentrin-specific protease 6 (Homo sapiens) (UniProt Q9GZR1)
Experiment: inhibition of human SENP6 catalytic domain – biochemical, luminescence, uHTS, primary screen (AID 2599);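 further: plate controls were DMSO wells with enzyme for no effect and DMSO wells lacking enzyme for full effect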
Conditions: Recombinant SENP6 catalytic domain, aminoluciferin luminescence; at 10 µM; stronger effect = higher value

Sequence of Sentrin-specific protease 6 (Homo sapiens) (Q9GZR1 628-1112 limits assumed): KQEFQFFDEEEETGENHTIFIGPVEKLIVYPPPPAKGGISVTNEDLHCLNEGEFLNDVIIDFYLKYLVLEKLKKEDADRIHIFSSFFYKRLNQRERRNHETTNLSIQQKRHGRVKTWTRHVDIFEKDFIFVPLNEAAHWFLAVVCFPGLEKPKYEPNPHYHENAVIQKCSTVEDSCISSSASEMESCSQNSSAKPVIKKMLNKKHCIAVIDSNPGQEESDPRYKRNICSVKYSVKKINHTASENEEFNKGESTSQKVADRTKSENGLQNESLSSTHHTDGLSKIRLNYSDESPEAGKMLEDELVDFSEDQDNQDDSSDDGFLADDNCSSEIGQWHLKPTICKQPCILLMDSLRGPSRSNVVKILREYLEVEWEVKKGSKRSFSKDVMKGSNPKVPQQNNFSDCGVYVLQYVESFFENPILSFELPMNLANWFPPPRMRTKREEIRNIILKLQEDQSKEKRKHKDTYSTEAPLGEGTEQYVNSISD

| Compound | inhibition |
| --- | --- |
| CC(=O)Nc1ccc(OC(=O)COc2ccc(Br)cc2)cc1 | -9.28% |
| C=CCOc1ccc(/C=C2\SC(=S)N(CCC(=O)O)C2=O)cc1 | 100% (active) |
| Cc1nnc(Nc2ccccc2F)s1 | 8.06% |
| Cc1ccc(F)c(NC(=O)CCOc2ccccc2C)c1 | 5.27% |
| c1ccc(-n2nnnc2NC2CCCCCC2)cc1 | -14.3% |
| OC(c1nnc(-c2ccccc2)o1)c1cccs1 (centres undefined) | -10.9% |
| CCC(CO)Oc1cc(NC(=O)c2cccc3ccccc23)c2ncn(C(C)C)c2c1 (centres undefined) | -4.87% |
| CC(Sc1ccccc1F)C(=O)Nc1cccc(S(=O)(=O)N2CCOCC2)c1 (centres undefined) | -4.45% |
| CCn1c(NC(=O)c2nn(C)cc2Br)nc2ccccc21 | -7.2% |
| O=C(c1cccc(F)c1)N1CCN(c2ccc([N+](=O)[O-])c3cccnc23)CC1 | 13.7% |
| CCn1nccc1C(=O)Nc1ccc(S(=O)(=O)NC23CC4CC(CC(C4)C2)C3)cc1 | 1.42% |
| CC(C)Oc1ccc(CN2CCC(n3nccc3NC(=O)c3cccnc3)CC2)cc1 | 0.591% |
| C(=N\Nc1ccc2ccccc2n1)/c1ccc2c(c1)OCO2 | 91.4% (active) |
| CCN(c1ccccc1)S(=O)(=O)c1cccc(C(=O)NCc2ccccc2CN2CCOCC2)c1 | -16.6% |
| O=C(NNS(=O)(=O)c1ccccc1C(F)(F)F)c1cc2ncc(C(F)(F)F)cc2s1 | 4.2% |
| CC(=O)Oc1ccc2c(c1)C(=O)c1ccccc1C2=O | 55% (active) |
| COc1ccccc1NC(=O)CSc1nnc(-c2ccoc2C)n1CCc1ccccc1 | -3.86% |
| CCCOc1ccc(C(=O)NCCc2ccccc2)cc1 | 76.4% (active) |
| CC1=NN(C(N)=S)C(=O)C1N=Nc1cc(Cl)ccc1Cl (centres undefined) | 67.7% (active) |
| CCOc1ccc(-n2c(SCC(N)=O)nnc2-c2ccco2)cc1 | -12.9% |
| CC(=O)Nc1cccc(-c2csc(Nc3cccc(C)n3)n2)c1 | 91.9% (active) |
| O=C(Cc1nc2ccccc2[nH]c1=O)c1ccc(Cl)cc1 | 50.3% (active) |
| COc1ccc(C(CNC(=O)c2cc3c(s2)CCCC3)N2CCOCC2)cc1 (centres undefined) | 3.85% |
| COc1cccc(N2C(=O)CC(N3CCc4ccccc4C3)C2=O)c1 (centres undefined) | 0.083% |
| CNC(=S)Nc1ccc([N+](=O)[O-])cc1 | -24.9% |

| Compound | inhibition |
| --- | --- |
| CCn1c(SCC(=O)Nc2ccc(Br)cc2)nc2sc3c(c2c1=O)CCN(C)C3 | 12.7% |
| O=C(Nc1cccc(C(=O)N2CCCC2)c1)c1ccccc1 | -14.4% |
| O=[N+]([O-])c1c(NCCO)cc(Sc2nc3ccccc3s2)c2nonc12 | 79.3% (active) |
| Cc1ccc(C(=O)c2c(NC(=O)c3ccccc3)sc(C)c2C)cc1 | -6.69% |
| Cc1ccnc2nc(C(=O)Nc3nnc(-c4ccccc4)o3)nn12 | 7.14% |
| O=C(COC(=O)c1cc(S(=O)(=O)N2CCOCC2)ccc1F)NC1CC1 | -2.29% |
| C=CCn1c(Cn2nnc3ccccc32)nnc1SCC(=O)N/N=C/c1cc(Br)cc(OC)c1O | 20.6% |
| O=S(=O)(c1ccc(Br)c2ccccc12)N1CCOCC1 | -3.67% |
| Cc1c(NC(=O)CSCc2ccccc2)cccc1C(=O)O | 9.84% |
| Clc1ccc(C2=CSC3=Nc4cccc5cccc(c45)N23)cc1 | 82.2% (active) |
| O=C(/C(=C/c1cccc(Cl)c1)c1nc2ccccc2[nH]1)c1ccccc1 | -2.12% |
| COC(=O)Cc1ccc(N(Cc2ccccc2F)S(=O)(=O)c2ccc(Br)cc2)cc1 | -6.45% |
| CC(OC(=O)CNS(=O)(=O)/C=C/c1ccccc1)C(=O)Nc1ccc(S(=O)(=O)N2CCCC2)cc1 (centres undefined) | 1.69% |
| OCCC#Cc1ccc(CN2CCN(Cc3ccsc3)C(CCO)C2)cc1 (centres undefined) | -21.1% |
| O=C(Nc1nnc(Cc2ccccc2)s1)c1cnccn1 | -4.43% |
| Cc1csc(OCC(=O)Nc2ccc(C)c(C)c2)n1 | -7.65% |
| C=CCC1(C#N)C(=S)NC(C)=C(C(=O)OCC)C1c1ccccc1 (centres undefined) | -0.11% |
| Cc1cc(C)c(S(=O)(=O)c2ccc(F)cc2C)c(=O)[nH]1 | -7.65% |
| COc1ccc(N(CC(=O)NCc2ccc(F)cc2)C(=O)CCC(=O)Nc2nccs2)cc1 | -20.2% |
| C/C(=N\NC(=O)CSc1nc2ccccc2c(=O)n1-c1ccccc1C)c1cccs1 | 6.68% |
| O=C(Nc1cccc2cccnc12)c1cccc(Cl)c1 | 38.9% |
| Cc1ccc(-n2ncc3c(Nc4cccc(C(=O)O)c4)ncnc32)cc1 | 97.4% (active) |
| Cn1ncc(Br)c1C(=O)NCc1cccs1 | -1.6% |
| O=C(C1=C[C@H](c2coc3ccccc3c2=O)C[C@H](OCc2ccc(CO)cc2)O1)N1CCN(Cc2ccccc2)CC1 | -13.7% |
